Only a selection was taken, and hits are over-represented in it overall.
Dicer processing: inhibitors of human Dicer processing of pre-microRNA; AID 1347074; 47,000 tested, 6% active; z-score at 25 µM; cat-ELCCA pre-miR-21 Dicer processing, chemiluminescence; active compounds read high; in the data active = z-score above about 3, passing the limit was not always enough;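 also: plate controls were vehicle for no effect and no enzyme for full effect; higher signal means more uncleaved substrate so more Dicer inhibition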
The depositor's hits bear a star; ! = a repeat was not active.

SMILES	Dicer processing
CSc1ccc(C2C3=C(CC(C)(C)CC3=O)Nc3cc4c(cc32)OCO4)cc1 (centres undefined)	5.11*
CCCc1[nH]nc2c1C(c1ccc(-c3ccccc3)cc1)C(C#N)=C(N)O2 (centres undefined)	-1.5
Cc1ccc(C(=O)/C=C/C=C/C=C/N(C)C)cc1	4.51*
Cc1ccc(OCC(O)CN2CCC(C)CC2)c(C)c1 (centres undefined)	1.21
COc1ccc(-c2nnc(SCC(=O)OC(C)C)o2)cc1	3.09*
Cc1cc(=O)n2c(n1)NC(Nc1ccc(C(C)C)cc1)=NC2c1ccccc1 (centres undefined)	-0.97
COc1cc2c(cc1OC)CN(C(=O)c1ccco1)CC2	4.99*
C=CCOc1ccc(C2C(C(=O)c3cc4ccccc4o3)=C(O)C(=O)N2CCN(C)C)cc1 (centres undefined)	0.54
COC(=O)c1ccccc1NC(=S)N(N)CCO	-0.19
COc1ccccc1-n1cnc2cc(NCc3ccco3)ccc21	6.55*
COCCOC(=O)c1c(C)oc2ccc(OCc3cc(C)ccc3C)cc12	2.16
c1cnc(N2CCN(Cc3ccc4c(c3)OCO4)CC2)nc1	0.47
Cc1ccc2[nH]c(=O)c(NC(N)=O)nc2c1	0.24
Cn1c(=O)c2c(NCc3ccccc3)cc(=O)n(-c3ccccc3)c2n(C)c1=O	0.68
COc1ccc(C2/C(=C(\O)c3ccc(C)cc3)C(=O)C(=O)N2CCCn2ccnc2)cc1 (centres undefined)	-0.25
CCOC(=O)c1nnc2c3c(-c4ccccc4)c(-c4ccccc4)nnc3nn2c1C	-0.33
O=C(Cn1c(=O)sc2ccccc21)Nc1nccs1	-1.15
COc1cc(C2C(C(=O)OCC3CCCO3)=C(C)NC3=C2C(=O)CCC3)cc(Br)c1O (centres undefined)	-0.05
CCOC(=O)NC(Nc1ccc(F)c(F)c1F)(C(=O)OCC)C(F)(F)F (centres undefined)	-0.91
CC(/C=N/OC(=O)c1cc2ccccc2s1)=N\Nc1c(Cl)cc(Cl)cc1Cl	-0.37
O=C(CSc1nc2ccccc2nc1SCC(=O)N1CCOCC1)N1CCOCC1	1.49
N#CCC(=O)NNC(=S)NC1CCCCCC1	-1.43
CN(C)S(=O)(=O)N(CC(=O)Nc1ccc2c(c1)OCCO2)c1ccccc1	-0.65
CCOc1ccc(S(=O)(=O)n2cnc3cc(C)c(C)cc32)cc1C	-1.36
COc1ccc2[nH]cc(CCNS(C)(=O)=O)c2c1	-0.76
SMILES	Dicer processing
Clc1ccccc1CSc1cc(-c2ccccc2)nc2ncnn12	-2.61
O=[N+]([O-])c1cc(-c2cnc3ccccc3n2)ccc1Sc1ccc(Cl)cc1	-0.9
OC(c1ccccc1)(c1ccccc1)c1n[nH]c(=S)n1-c1ccc(F)cc1	-0.6
COc1ccc2c(c1)c(C(=O)CNc1nc(C)cs1)c(C)n2C	1.61
CC(C)OC(=O)CSc1nnc(-c2ccc(Br)cc2)o1	0.88
COC(=O)c1ccsc1NC(=O)c1ccc(C)cc1	0.36
COc1nc2c(c(-c3ccc(C(F)(F)F)cc3)c1C#N)CCc1ccccc1-2	-1.77
COc1ccc(C2Nc3cccc4cccc(c34)N2)cc1Br	4.9*
Cc1cccc(/C=C2\SC(=S)N(/N=C/c3ccc(Cl)cc3Cl)C2=O)c1	-1.35
CCc1nc(SCC(=O)c2ccc(O)c(O)c2)n[nH]1	0.01
COc1ccc(C2NC(c3ccc(OC)cc3)C(C)C(=O)C2C)cc1 (centres undefined)	-0.54
COC(=O)Cc1nc(NC(=O)C2CCC2C(=O)O)sc1C (centres undefined)	3.33*
CCN1C(=O)C2(/C(=C(/O)c3ccc(OC)cc3)C(=O)C(=O)N2CCCOC)c2ccccc21 (centres undefined)	1.97
COc1ccc(-c2oc3ncn4nc(-c5ccncc5)nc4c3c2-c2ccc(OC)cc2)cc1	0.64
Cc1ccc2nc(-c3ccc(C)c(NC(=O)c4ccc([N+](=O)[O-])o4)c3)oc2c1	4.11*
Cc1cc(NC(=O)N(C)C)nn1-c1ccccc1	-2.13
CCOC(=O)c1c(NC(C)=O)sc2c1CCC(C(C)(C)C)C2 (centres undefined)	-0.86
Cc1ccc2oc3c(c(=O)c2c1)C(c1ccc(O)cc1)N(Cc1ccccc1)C3=O (centres undefined)	2.65
COc1ccc(-c2nc3c4c5c(sc4ncn3n2)CCCC5)cc1	0.04
COC(=O)C1=C(C)NC(=O)CC1c1ccc(OC)cc1 (centres undefined)	-0.24
COCCCN1C(=O)C(=O)/C(=C(\O)c2ccc(C)cc2)C12C(=O)N(C)c1ccccc12 (centres undefined)	-1.74
CC1(C(=O)O)NC(c2ccc(O)cc2O)C2C(=O)N(c3ccc(Br)cc3)C(=O)C21 (centres undefined)	5.01*
O=C(Nc1cccc(Cl)c1)N1CCN(c2nsc3ccccc23)CC1	-0.99
Clc1ccc(-c2nc(Sc3nc(-c4cccs4)ns3)n[nH]2)cc1	-0.04
CC(=O)NCCc1c(F)cccc1Cl	1.95
CC1(C)CC(=O)C2=C(C1)Nc1nonc1NC2c1ccc2c(c1)OCO2 (centres undefined)	-0.49
O=C1C(Oc2ccccc2)C(c2ccc3c(c2)OCO3)N1CCc1ccc(F)cc1 (centres undefined)	1.16
O=C(O)/C=C\C(=O)NCCc1ccc(Cl)cc1	7.2
COC(=O)c1ccc2c(c1)C1C=CCC1[C@@H](c1ccc(C(=O)O)cc1)N2 (some centres undefined)	-1.66
COC(=O)C(C)Oc1ccc2c(=O)c(Oc3cc(C)cc(C)c3C)coc2c1 (centres undefined)	2.22
